From PubChem BioAssay (Tox21) come the findings set out here.

A short description of the assay: cAMP Responsive Elements (CRE) small molecule agonists, cell-based qHTS assay: qHTS cell viability counter screen (AID 2060914).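 Also: viability read after 3 h of compound exposure; nearly all actives have a fitted effect of over 50% in size.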 The essentials: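 CRE-bla HEK 293T cells, plated 18 h at 37 °C, were exposed to compounds for 3 h at 37 °C/5% CO2. Viability was then measured in the same wells by CellTiter-Glo luminescence after 30 min at room temperature.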

Inconclusive results are not listed. Where a call stands in place of a potency, no number is given. A number with no mark means an inactive call. Active and inactive are the calls of the source. Calls follow the shape of the dose curve; as a rule, active = well fitted cell-killing curve with a large enough effect in the repeat runs; inconclusive = weak or mixed curves, or effect the other way; inactive = flat fitted curve, though single readings scatter.
Potency is read from the fitted curve at half-maximal effect.

Take `CC(C)OC(=O)C(O)(c1ccc(Cl)cc1)c1ccc(Cl)cc1`: the Potency entry is “inactive”.

For `O=[N+]([O-])c1ccc(Oc2ccc(Cl)cc2Cl)cc1`, the Potency entry was “inactive”.

`CCC(Br)(CC)C(=O)NC(N)=O`: the Potency entry is “inactive”.

With `COc1cccc2c1cc([N+](=O)[O-])c1c(C(=O)O)cc3c(c12)OCO3`, the Potency entry was “inactive”.

Turning to `CC(c1ccccc1)(c1ccc(O)cc1)c1ccc(O)cc1`, the Potency entry was “inactive”.

Regarding `O=[N+]([O-])[O-].[Tl+]`, the Potency result was “inactive”.

Turning to `[Cd+2].[Cl-].[Cl-]`, the Potency result was “inactive”.

On to `COP(=S)(NC(C)C)Oc1ccc(C)cc1[N+](=O)[O-]` (stereo not drawn), for which the Potency entry was “inactive”.

For `CC(=O)[O][Pb]([c]1ccccc1)([c]1ccccc1)[c]1ccccc1`, the Potency is 24.3 µM (active).

`CC(C)(C)NCC(O)c1ccccc1Cl` (stereo not drawn): the Potency result is “inactive”.

With `C=C(C)[C@H]1Cc2c(ccc3c2O[C@@H]2COc4cc(OC)c(OC)cc4[C@@H]2C3=O)O1`, the Potency result is “inactive”.

For `CC(Oc1ccc(Cl)cc1Cl)C(=O)O` (stereo not drawn), the Potency entry was “inactive”.

As for `O=S(=O)(NS(=O)(=O)C(F)(F)F)C(F)(F)F`, the Potency entry was “inactive”.

In the case of `Brc1c(Br)c(Br)c(Br)c(Br)c1Br`, the activity change, negative = cytotoxicity was 7.31% [at 8.39 µM].

`CO/N=C(/C1=NOCCO1)c1ccccc1Oc1ncnc(Oc2ccccc2Cl)c1F`: the Potency result was “inactive”.

For `ClCC1CO1` (stereo not drawn), the Potency entry was “inactive”.

For `CC(C)N(CCC(C(N)=O)(c1ccccc1)c1ccccn1)C(C)C` (stereo not drawn), the Potency entry is “inactive”.

As to `BrCc1ccc(Br)cc1`, the Potency entry was “inactive”.
